Measured values taken from PubChem BioAssay AID2314 (National Center for Advancing Translational Sciences (NCATS), 2010).
The campaign covered roughly 300,000 compounds. About 37,000 (12%) were called active. Rule as the data show it: active = max response mostly above about 13% (no sharp cut-off); inactive = mostly below about 14%. This excerpt belongs to a sample that is enriched for actives.

test: Cycloheximide Counterscreen for Small Molecule Inhibitors of Shiga Toxin; conditions: cell reporter, cycloheximide protein synthesis inhibition counterscreen; active compounds read high; also: read at 38.3 µM for the half of the compounds with a filed dose; 0% is about no effect

Row | SMILES | max response
1 | O=C1c2ccccc2C(Nc2ccc3c(c2)OCCO3)N1Cc1ccco1 (stereo not drawn) | 86.7% (active)
2 | Cc1cc(C(F)(F)F)n2ncc(-c3ccccc3)c2n1 | 6.21% (inactive)
3 | COc1ccc(-n2ncc3c(N4CCc5ccccc54)ncnc32)cc1 | 49.8% (active)
4 | CCc1ccccc1S(=O)(=O)Cc1ccc(C(=O)NCCc2ccccc2)o1 | 16% (inactive)
5 | Cc1ccc(OCCCCN2CCCCC2)c(Br)c1 | 10.9% (inactive)
6 | CCN(C(=O)Cc1nc(N)n[nH]1)C1(C(=O)Nc2ccccc2)CCCCC1 | -6.07% (inactive)
7 | O=C1N/C(=C/c2cccn2-c2ccccc2)C(=O)N1c1cccc(Cl)c1 | 34.8% (active)
8 | COCCCN1C(=O)c2ccc(C(=O)OCC(=O)NCc3ccccc3OC)cc2C1=O | -6.08% (inactive)
9 | NC1=NC(=O)C(Cc2cccc(Cl)c2Cl)S1 (stereo not drawn) | -1.63% (inactive)
10 | Cc1ccc2[nH]cc(CCNC(=O)C3CCCCC3)c2c1 | 0.628% (inactive)
11 | CCc1nn(CC(=O)N2CCN(c3cc(C)ccc3C)CC2)c(=O)c2cc3occc3n12 | -8.63% (inactive)
12 | COc1ccc(/C=C(/CC(=O)Nc2ccc(C)cc2)c2nc3ccccc3s2)cc1 | 21.2% (active)
13 | CCc1ccc2nc(N(CCCN(C)C)C(=O)c3ccc4c(c3)OCCO4)sc2c1 | 1.67% (inactive)
14 | NC(=S)N/N=C/c1coc2cc(Cl)ccc2c1=O | -4.85% (inactive)
15 | Cc1ccc(CCCOC(=O)C[N+]2(C)CCCC2)cc1 | -2.71% (inactive)
16 | Cc1cc(C(=O)NC2CC(C)(C)Cc3c2cnn3-c2ccccc2)n[nH]1 (stereo not drawn) | 3.28% (inactive)
17 | Cc1sc2nc(SCC(N)=O)n(C)c(=O)c2c1C | -2.39% (inactive)
18 | COc1cccc(/C=C/c2ccc3ccccc3n2)c1OC(C)=O | 28.2% (active)
19 | NC1=NC[C@@H](Cc2ccc(O)cc2)N1CC1CCCCC1 | -4.36% (inactive)
20 | O=C(NCCC1=CCCCC1)C1CCN(Cc2cnn(-c3ccccc3)c2-n2cccc2)CC1 | 18.2% (inactive)
21 | CC(=O)N1CCN(CC(C)(C)NS(=O)(=O)c2ccc(C)cc2)CC1 | -1.04% (inactive)

Row | SMILES | max response
22 | Cc1ccc(CNC(=O)CCS(=O)(=O)c2ccc3c(c2)CC(C)N3C(=O)C2CC2)o1 (stereo not drawn) | 22.1% (active)
23 | O=C(N/N=C/c1ccc(Cl)cc1)c1nc2ccc([N+](=O)[O-])cc2c(=O)[nH]1 | -1.53% (inactive)
24 | CN(C(=O)CN1C(=O)CCSc2ccc(S(=O)(=O)N3CCCC3)cc21)c1ccccc1 | 1.23% (inactive)
25 | CC(NC(=O)CCCC1CCCCC1)c1ccc(S(N)(=O)=O)cc1 (stereo not drawn) | -1.75% (inactive)
26 | Cc1oc2c(F)c(F)c(F)c(F)c2c1S(=O)(=O)Nc1cccc(C(F)(F)F)c1 | 2.32% (inactive)
27 | Cc1ccc(NS(=O)(=O)c2ccc3c(c2)n(C)c(=O)c(=O)n3C)c(C)c1 | 1.12% (inactive)
28 | CCCOC1CCCN(C(=O)c2cc(COc3cncc(Cl)c3)on2)C1 (stereo not drawn) | 40.2% (active)
29 | CC1CN(C(=S)Nc2ccccc2F)CC(C)O1 (stereo not drawn) | 1.94% (inactive)
30 | c1ccc(Cc2cc[n+](Cc3ccccc3)cc2)cc1 | -3.55% (inactive)
31 | COc1ccccc1/C=C/C=N/NC(=O)CN1CCN(Cc2ccccc2)CC1 | -1.49% (inactive)
32 | O=C(NNS(=O)(=O)c1ccc(F)cc1)C1CCCCC1 | -1.22% (inactive)
33 | Cc1ccccc1Nc1scc(-c2ccc(Br)cc2)[n+]1-c1ccccc1C | 12.1% (inactive)
34 | CCOc1cc(-c2noc(CCC(=O)N3CCOCC3)n2)ccc1OC | -0.629% (inactive)
35 | Cc1cc(=O)cc(C)n1-c1ccc(Cl)c(Cl)c1 | -2.09% (inactive)
36 | O=Cc1c(NCCc2cccc(F)c2)c2ccccc2[nH]c1=O | 0.988% (inactive)
37 | COc1ccc(/C=C2\SC(=S)N(CCC(=O)Nc3ccccn3)C2=O)cc1OC | -7.17% (inactive)
38 | CCOc1ccccc1C(=O)NC1CC2CCCC(C1)N2Cc1ccccc1 (stereo not drawn) | -3.26% (inactive)
39 | O=C(N/N=C\c1cccnc1)c1cc(-c2ccccc2)nc2c(Cl)cccc12 | -2.05% (inactive)
40 | COc1ccc(-c2nc3ccccc3n2CCC(C)C)cc1OC | -2.09% (inactive)
41 | Cc1cc(C)c(NC(=O)CS(=O)CC(=O)Nc2cccnc2)c(C)c1 (stereo not drawn) | 3.39% (inactive)
42 | Nc1c(C(=O)NCc2ccccc2)sc2nc3c(cc12)C(=O)CCC3 | 8.86% (inactive)

Row | SMILES | max response
43 | COc1ccc2c(c1)c(=O)c(C(=O)c1ccc(Cl)cc1)cn2CC(=O)Nc1ccc(F)cc1 | -2.23% (inactive)
44 | COc1ccc(-n2cc(CN(C)Cc3n[nH]c(=O)[nH]3)c(-c3cccc(F)c3)n2)cc1 | 4.9% (inactive)
45 | Cc1cccc(N2C(=O)c3ccc(C(=O)Nc4cccc(C(=O)O)c4)cc3C2=O)c1 | 10.2% (inactive)
46 | COc1nnc(-c2ccc(C)c(S(=O)(=O)N(C)C)c2)c2ccccc12 | 0.699% (inactive)
47 | Cc1cc(Oc2ccc(Cl)cc2)nc(SCC(=O)c2ccccc2)n1 | 0.695% (inactive)
48 | COC(=O)c1cc(NC(=O)c2cc(C(C)(C)C)nn2Cc2cccc(C)c2)ccc1N1CCOCC1 | -3.1% (inactive)
49 | CNC(=O)n1ccc(C(=O)N2CCCCC2)n1 | 1.48% (inactive)
50 | O=C(CSC(=S)N1CCOCC1)c1ccccc1 | 19% (active)
51 | COc1ccc(/C(N)=N/OC(=O)Oc2ccccc2)cc1 | -4.11% (inactive)
52 | CC[C@]1(c2ccccc2OC)C(=O)N(C(=O)OC)N1C(=O)OC | 29.1% (active)
53 | CNC(=O)/C(=C\C=C\c1ccccc1)NC(=O)c1ccc([N+](=O)[O-])cc1 | -1.68% (inactive)
54 | Oc1ccc(N=Cc2sc3ccccc3c2Cl)cc1 | 25.7% (active)
55 | CC(C)C(=O)Nc1c(C(=O)c2ccc(F)cc2)oc2ccccc12 | -1.75% (inactive)
56 | Cc1ccccc1NC(=S)NNC(=O)c1cccc(Br)c1 | 17.3% (active)
57 | N[C@@H](Cc1ccccc1)C(=O)N1CCC(C(=O)NCC(=O)Nc2ccc(F)cc2)CC1 | 10.8% (inactive)
58 | CCCC(=O)Nc1nc2ccc(NC(=O)c3cccnc3)cc2s1 | 9.53% (inactive)
59 | O=C(O)Cc1ccc(NCc2ccccc2Cl)cc1 | 23.5% (inactive)
60 | C/C(N)=C(/C#N)C(=O)COC(=O)c1cc(-c2cccc(Br)c2)nc2ccccc12 | 0.776% (inactive)
61 | O=C(O)C1=NN(c2c(F)c(F)cc(F)c2F)C(=O)CC1 | -4.21% (inactive)
62 | CCc1ccc2oc(-c3ccc(N)cc3)nc2c1 | 38.2% (active)
63 | Clc1ccc2nc(CSc3ccccc3)cn2c1 | 26.2% (active)
